Source: PubChem BioAssay AID651791 (National Center for Advancing Translational Sciences (NCATS), 2012)
Records with an inconclusive call do not appear. The source made the active and inactive calls. Calls come from the whole dose curve; as a rule, active = well fitted inhibition curve with a large enough effect; inconclusive = small, poorly fitted or top-dose-only effect; inactive = no such curve, though single readings can be large or run the other way.

Assay: InCell qHTS Assay for Inhibitors of the mTORC1 Signaling Pathway in MEF (Tsc2-/-, p53-/-) Cells: Hit Validation;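 note: phospho-S6 Ser235/236 signal normalized to propidium iodide cell count per well; nearly all actives have a fitted effect of over 75% in size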
Details: phospho-rpS6 immunofluorescence, 24 h; activity change, negative = inhibition: at 38.3 µM (top of the series)
Potency is the fitted concentration of half-maximal effect.

| SMILES | Potency | activity change, negative = inhibition [%] |
| --- | --- | --- |
| CCn1c(=N)n(CCOc2ccc(Br)cc2)c2ccccc21 | 14.7 µM (active) | – |
| Cc1cccc(NC(=O)Cn2cc(C(=O)c3ccco3)c3ccccc32)c1C | – | -100 |
| O=C(CCCn1ccc2cc(S(=O)(=O)N3CCCC3)ccc21)NCc1ccc(Cl)cc1 | – | -100 |
| CC(=O)C1=C(c2ccc(Cl)c(Cl)c2)N(C(C)=O)n2c(C)nnc2S1 | 7.36 µM (active) | – |
| COc1ccc(OC)c(C(=O)CC2(O)C(=O)N(Cc3ccccc3C)c3ccccc32)c1 (stereo not given) | – | -100 |
| COc1ccc(CCN2C(=O)c3[nH]nc(-c4ccccc4O)c3C2c2cccc(OC)c2)cc1 (stereo not given) | – | -28.2 |
| O=C(NCc1ccccc1)c1nc(S(=O)(=O)Cc2ccccc2)ncc1Cl | 5.85 µM (active) | – |
| COc1ccc(Cl)cc1NC(=O)CCCS(=O)(=O)c1nc(-c2ccc(OC)c(OC)c2)cc(C(F)(F)F)n1 | 14.7 µM (active) | – |
| O=C(NC1CCN(Cc2ccccc2)CC1)c1ccc(Cn2c(=O)c3ccccc3n(Cc3ccc(F)cc3)c2=O)cc1 | – | -100 |
| CCOc1ccccc1NC(=O)CN1C(=O)C(=O)c2ccccc21 | – | -100 |
| CN(CCCNC(=O)c1cc2c(Cl)nc3ccccc3c2s1)Cc1ccccc1 | – | -100 |
| CC(=O)Nc1cccc(NC(=O)C(=O)NCCc2sc(-c3ccccc3)nc2C)c1 | – | -9.58 |
| COc1ccc(NC(=O)c2c(NC(=O)COc3ccccc3)sc3c2CCC(C)C3)cc1 (stereo not given) | – | -100 |
| Cc1cccn2c(Nc3ccccc3)c(-c3cccs3)nc12 | – | -100 |
| CCC(C)NC(=O)c1sc2nc(C)c(C(=O)Nc3ccc(C)cc3C)c(-c3ccc(Cl)cc3)c2c1N (stereo not given) | – | -100 |
